# Measurements reported in the supplement of paper PMC10121225.
# Where a name gives a salt, the structure may show the parent alone.
# Tested on: hN + hpA co-culture (H1 iNGN2 human neurons + human primary astrocytes)
# Test: presynaptic density (SYNAPSIN1 puncta per MAP2 neurite area), Z-score vs DMSO controls; higher = more presynaptic puncta (synapse-promoting)
# Conditions: 3 µM; 72 h
# 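Note: immunostained co-cultures imaged by high-content microscopy, Z-score per plate against mean and SD of 0.1% DMSO wells, compounds added on differentiation day 18, analysed day 21.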
row,SMILES,presynaptic density (Z-score)
1,O=c1[nH]c2ccc(Cl)cc2c(N[C@@H]2CN3CCC2CC3)c1-c1nc2ccccc2[nH]1,-2.58
2,CCCN1CCO[C@@H]2c3cc(O)ccc3OC[C@H]21,0.0588
3,"O=[N+]([O-])C=Cc1ccc2c(c1)OCO2 [MNS (3,4-Methylenedioxy-Œ≤-nitrostyrene]",-0.543
4,COc1ccc(C(=O)N2CCCC2=O)cc1 [Aniracetam],0.286
5,C[C@@H]1O[C@@H](O[C@H]2C[C@@H](O)[C@]3(CO)[C@H]4[C@H](O)C[C@]5(C)[C@@H](C6=CC(=O)OC6)CC[C@]5(O)[C@@H]4CC[C@]3(O)C2)[C@H](O)[C@H](O)[C@H]1O [Ouabain],-1.54
6,Cc1sc2c(c1C)C(c1ccc(Cl)cc1)=N[C@@H](CC(=O)OC(C)(C)C)c1nnc(C)n1-2,2.8
7,CCOC(=O)c1cncn1[C@H](C)c1ccccc1 [Etomidate],0.377
8,O=C1CC[C@@]2(O)[C@H]3Cc4ccc(O)c5c4[C@@]2(CCN3CC2CC2)[C@H]1O5 [Naltrexone HCl],1.84
9,CCN(CC)C(=O)c1ccc(C2=CC3(CCNCC3)Oc3cccc(O)c32)cc1,-0.78
10,CC[C@@H]1/C=C/C=C/C[C@H](C)[C@H](O)[C@](C)(O)C(=O)[C@H](C)[C@@H](O)[C@H](C)C(=O)[C@H](C)[C@@H](O)[C@H](C)/C=C/C(=O)O[C@H]2[C@@H](C)[C@@H](CC1)O[C@@]1(CC[C@@H](C)[C@@H](C[C@H](C)O)O1)[C@@H]2C [Oligomycin A],-1.28
11,CN1CCCCC1Cn1cc(C(=O)c2cc([N+](=O)[O-])ccc2I)c2ccccc21 (configuration not stated),-0.667
12,CCC(COC(=O)c1cc(OC)c(OC)c(OC)c1)(c1ccccc1)N(C)C (configuration not stated),0.31
